# LYPLA2 counter – LYPLA2 inhibitors, primary screen, counter-screen for PME1 inhibitor project, biochemical, fluorescence polarization, FP-Rh probe ABPP; Acyl-protein thioesterase 2 (Homo sapiens), O95372; recombinant LYPLA2; inhibition, % at 5.9 µM; actives 0.38% (n = 320,000);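 active = inhibition above the screen-wide mean plus 3 SD, limit set per campaign, cut at about 26% in these data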
# LYPLA1 inh – LYPLA1 inhibitors, primary screen, counter-screen for PME1 inhibitor project, biochemical, fluorescence polarization, FP-Rh probe ABPP. recombinant LYPLA1. actives 0.16% (n = 320,000). Acyl-protein thioesterase 1 (Homo sapiens), O75608. inhibition, % at 5.9 µM. AID 2174, 2009;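 active = inhibition above the mean of all tested compounds plus 3 SD, set per campaign, cut at about 14% in these data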;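 also: inhibitors block serine hydrolase probe labeling of LYPLA1 so polarization falls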
# Target sequence (O75608 whole entry, looked up): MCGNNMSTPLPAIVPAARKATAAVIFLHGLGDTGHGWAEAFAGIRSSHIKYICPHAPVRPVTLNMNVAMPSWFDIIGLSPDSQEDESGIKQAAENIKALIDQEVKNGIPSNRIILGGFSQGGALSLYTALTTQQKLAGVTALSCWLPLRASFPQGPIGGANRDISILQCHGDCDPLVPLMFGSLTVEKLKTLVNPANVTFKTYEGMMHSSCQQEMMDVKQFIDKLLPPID
# PREPL inh – PREPL enzyme inhibitors, primary screen, biochemical, fluorescence polarization | recombinant PREPL, fluorescence polarization activity-based probe | inhibition, % at 5.96 µM | actives 0.68% (n = 320,000)
# Fam108B inh – mouse Fam108B serine hydrolase inhibitors, primary screen, counter-screen for RBBP9 inhibitor project, biochemical, fluorescence polarization | inhibition, % at 9.51 µM | recombinant Fam108B, FP-Rh probe fluorescence polarization | actives 0.33% (n = 300,000) | AID 1947, 2009;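 active = inhibition above the screen mean inhibition plus 3 SD, computed separately per campaign, cut at about 18% in these data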;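 also: inhibitors lower polarization as less probe binds the enzyme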
# GSTO1 inh – inhibitors of recombinant GSTO1, primary screen, counter-screen for RBBP9 inhibitor project, biochemical, fluorescence polarization; Glutathione S-transferase omega-1 (Homo sapiens), P78417; activity-based probe fluorescence polarization; inhibition, % at 5.96 µM; actives 1.1% (n = 300,000);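 active = inhibition above the campaign mean inhibition plus 3 SD, cut at about 35% in these data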
# PME-1 primary – PME-1 inhibitors via competitive probe labeling, primary screen, biochemical, fluorescence polarization, FP-Rh probe, HTS | actives 0.53% (n = 320,000) | AID 2130, 2009 | Protein phosphatase methylesterase 1 (Homo sapiens), Q9Y570 | inhibition, % at 5.9 µM | recombinant PME-1;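 active = inhibition above the campaign mean of all compounds plus 3 SD, cut at about 26% in these data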;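 also: competitive labeling of PME-1 active site by serine hydrolase directed probe; inhibitors block probe labeling so polarization falls and inhibition rises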
# Target sequence (Q9Y570 whole entry, looked up): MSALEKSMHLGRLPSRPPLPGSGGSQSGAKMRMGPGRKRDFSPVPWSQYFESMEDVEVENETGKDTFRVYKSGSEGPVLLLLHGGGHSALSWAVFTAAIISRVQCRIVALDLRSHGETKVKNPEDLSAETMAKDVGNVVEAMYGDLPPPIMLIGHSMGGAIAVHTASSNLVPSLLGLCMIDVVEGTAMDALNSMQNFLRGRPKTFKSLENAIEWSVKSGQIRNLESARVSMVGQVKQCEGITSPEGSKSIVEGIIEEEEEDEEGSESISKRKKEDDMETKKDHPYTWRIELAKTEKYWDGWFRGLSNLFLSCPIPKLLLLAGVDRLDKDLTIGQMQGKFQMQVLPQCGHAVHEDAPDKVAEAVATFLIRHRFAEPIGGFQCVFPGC
# PREPL inh cf – human PREPL enzyme inhibitors, confirmation, biochemical, fluorescence polarization. shares compounds with PREPL inh. recombinant PREPL, fluorescence polarization activity probe. inhibition, % at 5.96 µM. actives 67% (n = 2,000). AID 2803, 2010
# Hits are given with their value; - = inactive; . = no result shown. Rows were chosen to be rich in hits. Some 1.9% of all compounds tested hit in one or more screens of this group. Rule as the data show it, unless noted: active = inhibition above about 43%; inactive = the rest.
SMILES,LYPLA2 counter,LYPLA1 inh,PREPL inh,Fam108B inh,GSTO1 inh,PME-1 primary,PREPL inh cf
CC1(C)CC(=O)C/C(=N\NC(=O)C2C3CCCCC32)C1 (stereo not given),-,-,-,-,-,-,.
COc1cc(OC)cc(-c2c(-c3cccs3)c3cc(-c4ccc(OCc5ccccc5)cc4)ccc3n2C)c1,.,.,72,.,.,.,-
C#CCOCCOCCOCCNc1nc(N2CCN(C(=O)[C@H](CCC(=O)O)n3cc(C(N)Cc4ccc(O)cc4)nn3)CC2)nc(N2CCN(C(=O)[C@H](Cc3cc4ccccc4[nH]3)n3cc(C(N)CC(C)C)nn3)CC2)n1 (stereo not given in full),-,-,46.0,-,-,-,-
O=C(Nc1ccc2c(c1)OCCO2)c1cccc2nc3ccccc3nc12,-,-,48.8,-,-,-,60.1
COc1ccc2c(c1)CC1c3c(cc4c(c3-2)OCO4)CC[N+]1(C)[O-] (stereo not given),-,-,55,-,-,-,-
CCN1CCN(c2cc(N3CCN(C(=O)c4ccco4)CC3)c3c4c(onc24)-c2ccccc2C3=O)CC1,-,-,70,-,-,-,68
CC(C)C[C@H](NC(=O)[C@@H]1Cc2ccccc2CN1C(=O)OC(C)(C)C)C(=O)NCC1CCC(C(=O)O)CC1 (stereo not given in full),-,-,-,-,-,-,.
Cc1ccc(NC(=S)Nc2ccc3nc(-c4ccccn4)c(-c4ccccn4)nc3c2)cc1C,-,-,44,-,-,-,-
Cc1cc(C)n2nc(SCC(=O)Nc3ccc(F)cc3[N+](=O)[O-])nc2n1,.,.,-,.,.,.,.
CC(C)Cn1cc(C(=O)N2CCN(c3ccccn3)CC2)c2c3ccccc3n(C)c2c1=O,-,-,51.0,-,-,-,-
COc1ccc(NC(=O)COC(=O)CCc2ccc(S(=O)(=O)N3CCOCC3)cc2)cc1Cl,.,.,-,.,.,.,.
CC(C)C[C@@H]1CN=C(N)N1C[C@@H]1CCCN1C[C@H](C)N1C[C@@H](Cc2ccccc2)N(CCCC2CCCC2)C1=N,.,.,52,.,.,.,-
O=C(Nc1cccc(C(F)(F)F)c1)C12CC3CC(CC(C3)C1)C2,-,-,-,-,-,-,.
CN1CCN(c2ccc(NC(=O)COc3cccc4ccccc34)cc2)CC1,-,-,55,-,-,-,57
COCCCNC(=O)/C(C#N)=C/c1c(N2CCN(c3ccccc3)CC2)nc2c(C)cccn2c1=O,-,-,44.1,-,-,-,-
O=C1C(Cc2ccccc2)Nc2ncnc(N3CCc4ccccc4C3)c2N1Cc1ccc(Br)cc1 (stereo not given),-,-,-,-,-,-,.
Cc1cccc2cc(-c3ccccc3)c(-c3ccccc3)c[n+]12,-,-,58,-,-,-,46
C#CCOCCOCCOCCNc1nc(N2CCN(C(=O)C(Cc3ccc(O)cc3)n3cc(C(N)CC(C)C)nn3)CC2)nc(N2CCN(C(=O)C(Cc3cc4ccccc4[nH]3)n3cc(C(N)Cc4ccc(O)cc4)nn3)CC2)n1 (stereo not given),-,-,52.3,-,-,-,51.1
Cc1c(C#N)c(N)nc2c3c(sc12)NC(=O)CC3c1ccc(Cl)cc1 (stereo not given),-,-,-,-,-,-,.
C=C1C(=O)O[C@@]23[C@H]1CC[C@@H](C)[C@@H]2CC[C@@]1(C)O[C@@H]31,.,.,-,.,.,.,.
COc1ccc(OC)c(Nc2c3c(nc4ccccc24)CCC3)c1,-,-,-,-,-,-,.
Cc1ccc(C(=O)N2CCN(c3ccc([N+](=O)[O-])cc3)CC2)o1,-,-,-,-,-,-,.
COC(=O)CCC(=O)OC1(C)C(=O)C=C2C=C(C3CC3)N(CCc3c[nH]c4ccccc34)C=C2C1=O (stereo not given),-,-,63.3,-,-,-,52.1
O=C(COC(=O)CCC(=O)c1ccc(F)cc1)Nc1ccc2[nH]c(=O)[nH]c2c1,-,-,-,-,-,-,.
Cc1ccc(C)c(Nc2cc(C)nc3ccccc23)c1,-,-,44.4,-,-,-,-
SMILES,LYPLA2 counter,LYPLA1 inh,PREPL inh,Fam108B inh,GSTO1 inh,PME-1 primary,PREPL inh cf
O=C(NCC1CCN(Cc2ccccc2F)CC1)Nc1cc(F)ccc1F,-,-,-,-,-,-,.
O=C(Nc1cccc(C(F)(F)F)c1)C1CCN(S(=O)(=O)c2cccnc2)CC1,-,-,-,-,-,-,.
CN1C(=O)CC(c2ccco2)Sc2ccccc21 (stereo not given),-,-,-,-,-,-,.
COc1cc(/C=C(\C#N)c2ccccn2)ccc1OCc1ccccc1Cl,-,-,47,-,-,-,-
Cc1ccc(NS(=O)(=O)c2ccc(C(=O)Nc3nncs3)cc2)cc1,.,.,45,.,.,.,-
COc1ccc(CNC(=O)COC(=O)CC(NC(N)=O)c2ccc(Cl)cc2)cc1OC (stereo not given),-,-,-,.,.,-,.
Cc1cccc(NC(=O)CSCc2cc(=O)n3nc(C4CC4)sc3n2)c1,-,-,-,-,-,-,.
CC(C)c1ccc(CN2CCN(C(=O)CSc3nnnn3C3CC3)CC2)cc1,-,-,-,.,.,-,.
COc1ccccc1Nc1c2c(nc3ccc(N)cc13)CCCC2,-,-,43.6,-,-,-,-
O=C(NC1CCC(=O)N(CCOc2ccccc2)CC1)OCc1ccccc1 (stereo not given),-,-,-,-,-,-,.
Nc1c(C(=O)CSc2nccn2-c2ccc(Cl)cc2)c(=O)[nH]c(=O)n1C1CC1,-,-,-,.,.,-,.
O=C(Cc1ccc(Cl)cc1)Nc1cccc(S(=O)(=O)N2CCCCC2)c1,-,-,-,.,.,-,.
COCCn1c(CN(C)Cc2ccccc2)nc2c1c(=O)n(C)c(=O)n2C,-,-,53.0,-,-,-,-
CCN(CC)S(=O)(=O)c1ccc(N2CCCC2)c(NC(=O)C2=NN(c3ccccc3)C(=O)CC2)c1,-,-,-,.,.,-,.
O=c1c(-c2c(O)cc(O)c3c(=O)cc(-c4ccc(O)cc4)oc23)c(-c2ccc(O)cc2)oc2cc(O)cc(O)c12,-,-,-,-,-,-,.
CC(C)C[C@@H]1CN=C(N)N1C[C@@H]1CCCN1C[C@@H](C(C)C)N1C[C@@H](Cc2ccccc2)N(CCc2ccc(Cl)c(Cl)c2)C1=N,.,.,70,.,.,.,64
CC(C)CC(c1nnnn1Cc1cccs1)N1CCN(c2nc3ccccc3s2)CC1 (stereo not given),-,-,44,-,-,-,-
CC1CC/C(=N/Nc2ccccc2)C(=O)N1 (stereo not given),-,-,-,-,-,-,.
Nc1c(Cl)ncnc1N/N=C/c1ccc2ccccc2n1,-,-,64,-,-,-,53
CCC(=O)Nc1sc2c(c1C#N)CCCCC2,-,-,-,-,-,-,.
